Shn3 3UTR inh = inhibitors of Schnurri-3 3'UTR reporter in osteoblasts; Clone20 osteoblast Shn3 3'UTR firefly luciferase, 24 h; inhibition, % at 12.5 µM; 0.52% of 360,000 active; AID 588674;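 active = mean inhibition of at least 75% with every replicate also reaching 75%; inconclusive = mean inhibition at least 75% but some replicate below; inactive = mean inhibition below 75%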;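 note: 0% = median of neutral control wells and 100% = pilot-screen positive control compound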
MITF TRPM1 inh = inhibitors of MITF-driven TRPM1 promoter in melanoma cells; SK-MEL-5 TRPM1 promoter luciferase, 24 h; inhibition, % at 12.5 µM; 0.83% of 330,000 active; AID 488899;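 active = mean inhibition across replicates of 60% or more, whatever share of single replicates reaches that level; inconclusive = some that reach 60%, reason not given; inactive = mean inhibition across replicates below 60%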
EBV LMP1 NFkB = inhibitors of Epstein-Barr LMP1-induced NF-kappaB reporter; LMP1-induced NF-kappaB luciferase reporter cells, luminescence; inhibition, % at 12.5 µM; 0.69% of 350,000 active; AID 504558; in the data active = inhibition above about 41%; inconclusive = no clear call, values can overlap the other calls;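 note: 0% = neutral control wells and 100% = reference inhibitor control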
CF NFkB block = inhibitors of cystic fibrosis induced NF-kB; KKLEB NF-kB-GFP reporter, PAF-induced, GFP fluorescence overnight; inhibition, % at 5 µM; 0.86% of 360,000 active; AID 588850;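 active = at least 50% inhibition at 5 µM, scaled per plate between neutral and stimulator controls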;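 note: PAF is a Pseudomonas aeruginosa culture filtrate used as stimulus; plate controls were PAF-stimulated DMSO wells for no effect and unstimulated DMSO wells for full effect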
KKLEB tox = CF airway cell cytotoxicity counter-screen; KKLEB CF airway cells viability, ATPlite luminescence, overnight; hits give low values; cells stimulated with P. aeruginosa culture filtrate; activity change (cytotoxicity), % at 5 µM; 0.36% of 360,000 active;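 active = corrected activity change at or below -50% at 5 µM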
Peg3 promoter = inhibitors of Peg3 promoter | HeLa PEG-Prom luciferase reporter, luminescence, overnight | inhibition, % at 20 µM | 1.7% of 360,000 active | AID 588405;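 active = inhibition of at least 50% at 20 µM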
An asterisk follows results filed as active; u = inconclusive; x = no result given. Compounds with a hit are over-represented: about 2.9% of the library has one in this group of screens.

SMILES	Shn3 3UTR inh	MITF TRPM1 inh	EBV LMP1 NFkB	CF NFkB block	KKLEB tox	Peg3 promoter
COc1cc(C(=O)NN=Cc2ccc(N(CCCl)CCCl)cc2)cc(OC)c1OC	-20	1	34	-20	-4	8
C[C@H]1O[C@@H](OC2CC[C@]3(C=O)[C@H]4CC[C@]5(C)[C@@H](C6=CC(=O)OC6)CC[C@]5(O)[C@@H]4CC[C@]3(O)C2)CC2OC(C)(C)OC21 (stereo partly specified)	9	67*	65*	93*	-71*	107*
CC(C)(C)NC(=S)N1Cc2ccccc2-n2nncc2C1	-9	x	0	11	-11	-4
N[C@@H](Cc1ccc(N(CCCl)CCCl)cc1)C(=O)O	30	-7	50*	16	-15	1
Fc1ccc(C(OCCN2CCCC2)c2ccc(F)cc2)cc1	5	-13	u	-14	-11	-8
CC(C)(C)c1cc(C=C(C#N)C#N)cc(C(C)(C)C)c1O	93*	84*	24	47	17	56*
CCC1([N+](=O)[O-])COP(N)(=O)OC1 (stereo unspecified)	13	2	-1	9	-4	2
CC12CCC3C(CCC4(O)CC(O)CCC34C=O)C1(O)CCC2C1=CC(=O)OC1 (stereo unspecified)	-21	82*	u	77*	-46	104*
CC1OC(OC2C(O)CC(OC3C(O)CC(OC4CCC5(C)C(CCC6C5CCC5(C)C(C7=CC(=O)OC7)C(O)CC65O)C4)OC3C)OC2C)CC(O)C1O (stereo unspecified)	2	70*	62*	70*	-54*	107*
O=c1[nH]c2ccccc2n1C1CCN(C(c2cc3ccccc3o2)c2nnnn2Cc2ccccc2)CC1 (stereo unspecified)	29	x	x	82*	-96*	93*
Fc1ccc(C(OCCN2CCN(CCCc3ccccc3)CC2)c2ccc(F)cc2)cc1	87*	42	30	21	-25	67*
C[C@@H]1CN(C2CCC(C#N)(c3ccc(F)cc3)CC2)CC[C@]1(C(=O)O)c1ccccc1 (stereo partly specified)	6	5	79*	-6	-28	-1
O=C(N/N=C/c1c(O)n(C2CCCCC2)c(=S)[nH]c1=O)c1ccccc1O	1	11	42*	-12	5	-23
CN1CCC(N(C)c2nc(-c3ccc([N+](=O)[O-])cc3)nc3ccccc23)CC1	-72	u	-118	8	-14	108*
CCCCCc1nc2ccccc2c(=O)n1-c1ccccc1[N+](=O)[O-]	29	-7	2	-2	-26	24
Cc1[nH]n(-c2ccccc2)c(=O)c1C(c1ccc([N+](=O)[O-])cc1)c1c(C)[nH]n(-c2ccccc2)c1=O	25	-3	14	55*	6	15
CC12CCC3C(CCC4(O)CC(O)CCC34C=NO)C1(O)CCC2C1=COC(=O)C1 (stereo unspecified)	11	69*	62*	85*	-48	97*
C[C@]12CCC3C(CCC4=CC(O)CC[C@@]43/C=N/O)C1(O)CCC2C1=CC(=O)OC1 (stereo partly specified)	14	86*	3	81*	-62*	105*
N#CC(C#N)=Cc1ccc(O)c(O)c1	-8	2	-3	-25	12	-7
COc1cccc(C(c2nnnn2-c2ccc3c(c2)OCCO3)N2CCC(n3c(=O)[nH]c4ccccc43)CC2)c1OC (stereo unspecified)	87*	x	x	85*	-90*	49
CCCCN=C[C@]12CCC(O)CC1(O)CCC1[C@@H]2CC[C@]2(C)[C@H](C3C=CC(=O)O3)CCC12O (stereo partly specified)	-31	78*	2	99*	-72*	107*
CCC1C(c2cc(OC)c(OC)c(OC)c2)c2cc3c(cc2OC1N1CCCC1)OCO3 (stereo unspecified)	17	8	0	39	-15	21
N#CC1c2ccccc2-n2nncc2CN1C(=O)CCc1ccccc1 (stereo unspecified)	-23	4	-6	-9	12	8
COc1ccc(-n2nnnc2C(c2ccnc3ccccc23)N2CCC(n3c(=O)[nH]c4ccccc43)CC2)cc1 (stereo unspecified)	23	x	x	13	-6	25
O=c1[nH]c2ccccc2n1C1CCN(C(c2ccccc2OC(F)(F)F)c2nnnn2-c2ccc3c(c2)OCCO3)CC1 (stereo unspecified)	-1	x	x	83*	-86*	89*
SMILES	Shn3 3UTR inh	MITF TRPM1 inh	EBV LMP1 NFkB	CF NFkB block	KKLEB tox	Peg3 promoter
CC(C)C(NC(=O)C(C(C)C)N(C)C)C(=O)N(C)C(C(=O)N1CCCC1C(=O)N1CCCC1C(=O)NCc1ccccc1)C(C)C (stereo unspecified)	-15	65*	5	64*	-42	-3
Cc1cccc(C)c1-n1nnnc1C(c1cc2ccccc2o1)N1CCC(n2c(=O)[nH]c3ccccc32)CC1 (stereo unspecified)	96*	x	x	25	-4	102*
CN1CN(c2ccccc2)C2(CCN(CCCSc3ccccc3NC(=O)/C=C/c3ccccc3)CC2)C1=O	59	69*	11	-3	11	32
Cc1ccc(CN2CCC3CCC(C3)C2)c(O)c1 (stereo unspecified)	-4	2	-1	11	-1	7
CCCCCc1nc2c(c(=O)c3ccccc3n2C)c(=O)n1C1CCCCCC1	90*	8	1	44	-23	72*
CC(=O)O[C@@H]1CC[C@]2(C)C3CC[C@@]4(C)C(C[C@@H](O)[C@@H]4O)C3[C@@H](OC(C)=O)C[C@H]2C1 (stereo partly specified)	54	-5	3	0	-4	2
Cn1ncnc2c(=O)n(C)c(=O)nc1-2	97*	103*	90*	102*	-97*	105*
S=C(NCCc1ccccc1)N1Cc2cc(N3CCCCC3)ccc2-n2nncc2C1	12	x	x	-8	7	7
Cc1ccc(-c2cc(-c3ccc(C)cc3)[n+](C)o2)cc1	82	63*	3	5	0	3
COc1ccc(C(SCC(NC(=O)OCc2ccccc2)C(=O)O)c2ccc(OC)cc2)cc1 (stereo unspecified)	-8	x	0	-7	0	-12
Cc1cc2c(C(C)C)c(O)c(O)c(C=O)c2c(O)c1-c1c(C)cc2c(C(C)C)c(O)c(O)c(C=O)c2c1O	92*	x	x	62*	-53*	94*
